The chains are these.
T1: TRAF2, Q12933
T1 chain: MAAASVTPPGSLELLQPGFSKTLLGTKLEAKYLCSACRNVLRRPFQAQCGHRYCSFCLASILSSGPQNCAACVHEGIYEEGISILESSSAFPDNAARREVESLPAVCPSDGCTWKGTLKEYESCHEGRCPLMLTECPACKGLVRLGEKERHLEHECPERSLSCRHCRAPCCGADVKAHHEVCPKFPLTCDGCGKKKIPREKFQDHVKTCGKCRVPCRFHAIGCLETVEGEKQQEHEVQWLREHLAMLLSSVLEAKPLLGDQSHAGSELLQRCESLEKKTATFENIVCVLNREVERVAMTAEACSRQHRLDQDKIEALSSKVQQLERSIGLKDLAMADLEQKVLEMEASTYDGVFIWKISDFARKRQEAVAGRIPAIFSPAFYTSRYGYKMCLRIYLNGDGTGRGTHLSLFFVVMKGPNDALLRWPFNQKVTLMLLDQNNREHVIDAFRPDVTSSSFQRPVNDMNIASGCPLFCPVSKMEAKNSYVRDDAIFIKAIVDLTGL

B1: traf2_out_3_89_2284 (protein)
chain: SHHMEALIEEARKIAEAYAKGFRKSLTFVAKQMVAEGHSLETLEGVANAAKTALVEEFRESLKERGLDEETIKEIVEELRKKLDEIVKEVIAEAKKARAA
B2: traf2_out_6_156_2424 (protein)
chain: MLEKIIKEAEEKIKKEIKKLAEASEEKKIKYISDIAGAVYKALQKMREAGASVEEIKEAIERLKKVAEKEAKKAGLDKDTRDLLLASINAVGEVALREAK
B3: traf2_out_1_158_908 (protein)
chain: STDVSTLHAVATSIAEVYAEEAKERGLEKAAELLKKLKKEIEKLYEANKDASLEEMAAKVLELIKKFEEESKSFDPETREFVEIAFRQIRSGILQVVKLA
B4: traf2_out_5_63_2366 (protein)
chain: SAAEEERRRLREEARLIEAAIRAVIDGREEEARRLLAEAEARGIDWRTVALYFRGMARALRLQNEPQEKIERMERAAEEARARAEAAAAAAAAAAAAAAA
B5: traf2_out_20_38_2025 (protein)
chain: SEEEEEEKKLEELIKVANDAYDAATAEIAALKAEGKSVEEIAEWAKEKIKEILDKVGLEEEKEELIADVDRVLDSPDALTLIARILARAVAKAKQKELQE
B6: traf2_out_20_3_2078 (protein)
chain: SELEAELERELDRALALLRQAAARADPETAARLDALIARLRASRELSIEDRLVAISAVRREVRALAEEARAAGRADLAALLDAAADALNRAAQLAYEILE
B7: traf2_out_17_178_1662 (protein)
chain: SKEEERKKISELTDELIDLAEDAAERMLELAEKEGDVSEEELEELREARRRGSATDVLALGERLIPKLKNSEELGALLEEFKARYRELSKEIAEAYERYE
B8: traf2_out_1_27_1014 (protein)
chain: SDEELTKLIKETDKKIAEVSLEEAKKVVKEALKEAAKLGPEDAMVLANTLIASQLDEERLKAIAEAAVEAFKELGFPEEDIERLKRIAESVLKLNKKVLA
B9: traf2_out_11_104_655 (protein)
chain: LTREQAREFNDFAMEARDRAREIAEAVAAELEARGHTEEAARVRALLNDPGAGISSFRNLLEELKPRLDAESRKVADAAIEELRRLQREVSEKLNELLAK
B10: traf2_out_20_3_2147 (protein)
chain: EELERELAEELERAKALLAEAAALADPETAARLEALRERLEASRALSPSDQLVVVSEVRREVRLLAQEARAAGDEELAALLEEAAAALNRAANLLMRIIE
B11: traf2_out_13_95_1174 (protein)
chain: EEEKTKKEREIASEAYDEREEVMTAYKEAVVALLGDPAAAALMDEVVRNMNEFTLEHATAQLVAAHPEKAAELQALRDEALAKMKEINKKYTEKLNEIEK
B12: traf2_out_14_149_1247 (protein)
chain: SHMAETLRAAAELNERIAKALEEILKLLEAGKLEEAKAALEAAIKEAEALGEELGVTTSGIFEMEHILKLLKEDPEEAKKAVKEAAERARDAAEVLRSIA
B13: traf2_out_17_162_1536 (protein)
chain: SPEDERLAELQKRLEELEKKLEELEKKLKNIEKLSKEELTDLLVEASELRREARELAEELRELAEKTGSPEAEELRERAEELAEKLQRIANEIYKELEKK
B14: traf2_out_17_178_1708 (protein)
chain: TKEEARKRISEATDEMIDLAEEAAARLLEIAEREGSLSPEELAALRRARRLGSARTTIALMERAIPRLRSAEEVRALLEELKARYRELSKEIAEALEKYE
B15: traf2_out_5_192_2336 (protein)
chain: SAEEEARERRLRERAEEILREAEERAKKISERTGLDYATVLATLAFSRVVARAESAEEARLMLDYIVEMITARDPSWAPIAEGEKAAALRAIDAIEAAEP
B16: traf2_out_20_38_2023 (protein)
chain: SMEEEEEEKLKELVEVANKAYDEYSAKFAKWKAEGKTVEEIAEEVKKEIRELLSKAGLEEEAEILIEDVDLALKSPNAERLLIRTLARAVALVKQKELQK
B17: traf2_out_13_95_1070 (protein)
chain: TRELARRINELADRAEERALALLAAAQAELADDPEAVAVLDEAARLAETRGIRAAIALLREAQAAHPEHREAFDALIAELEEIRRELGREVAKLIKEAEE
B18: traf2_out_6_156_2375 (protein)
chain: MLEKILEEAKKKIEELIKELAKASEEKKIAYISRIAGAVYRALQRMREAGASVEEIKKAVEELKKVAEEKAKEAGLDQDTIDLLLASIDAVGKVALEEAK
B19: traf2_out_17_178_1676 (protein)
chain: TKEEKRKKISELTDKYIDLAEATAARLLALAEAEGFMTPEELAALRAAQRRGNGRLVEALLERAIPRSPRAAEVAALLADYRARSRELAKEIAKALEEYE
B20: traf2_out_6_156_2412 (protein)
chain: MVEEILEKALEKVEELIKELAKASEEKKIAYISKIAGTAYRALQELREAGASLEEIEAFAEEFKKRTEELLKEAGLPEDTINLVLSALNAVFDVAIAEAK
B21: traf2_out_11_155_735 (protein)
chain: EEKQKLIQEMNDKIMELFEEARRRALEIARRAAERHPEHREEIEAAIEESKGFSYRSFILEMIRLFRELGLEEEAEELERLLEETQRKASKIVIETEKKL
B22: traf2_out_17_162_1539 (protein)
chain: SPTEERLEELERRLERLEEELKKLKEKSEKLDELSKEEISDLLVEVSELRREALRLAEELRRLAEETGSPRARELEERAERLAEELQRIANKIYKELEKK
B23: traf2_out_11_155_726 (protein)
chain: SKFKEAQNKIVDFNLEVGDELLKKVEEIIKEIEKEDPEVAKKLREVVEKYKKFSNRSAARAAIDLLREEGYEEYAERLEKALEEAQRKMSKKTQEIEKEL
B24: traf2_out_6_3_2516 (protein)
chain: MEESIRKDAETVLENMGITTAEQLKRLVKAEVNAVKKLVSRKDVDEADLAGAESVLNLTRAMVEVAYEKLPDLTEEQKKEMLALIKEAEELVKKKRKELE
B25: traf2_out_6_3_2520 (protein)
chain: MEESIRRDARTVLENMGITTAEQLKRLVEANVNAVKKLVSRPDVDEADLAGARSVLALTRAMVDVAAETLPDLTPEQVAEMKALIKEAEELVEKKRKELE
B26: traf2_out_18_3_1943 (protein)
chain: KEEELKKISEEIDKIIDEVTARAREELDRLLAEHPELAAEAEALRADLDAGAGPFGILDELARLWERAGAADEAAAARAFLREKRKKLQELVDKYEELRK
B27: traf2_out_13_95_1132 (protein)
chain: SAETAKKIMEIADKMLDEILAILEELLKKAEAAGVGVEEIQKAIHLAEHHSVNEAIHLLRELAKKHPEFKAELEAAIAKIEAIREKAGREVAKILKEAAE
B28: traf2_out_1_27_1022 (protein)
chain: SDEEFTRLIRETDRKIAEVDLEEQKKVVKEALKEAAKWGLGDARMLARTLVASQNDEERQEAIKEASLEAFKELGAPEEVIEELERVFNSIIERKKKVLA
B29: traf2_out_18_167_1872 (protein)
chain: SAELKKKREELTDELVRYSTIRRALLLILEALKRSREEARRLLEEYVEKYPDSEVLREALEVFETKSDEEFRKFLEEKAEELQKEANEKYKELEELEKEE

In all, about 1,800 sequences were measured (“median log2 fold change of GCK-ALFA target abundance (FLAG IP / Myc IP barcode read proportion)”: median about 0.14, lowest 2% from about -0.84 on). Shown is part of a subset that was picked to be rich in the lowest values.

In the experiment the target is T1, TRAF2, Q12933. Briefly: median log2 fold change of GCK-ALFA target abundance (FLAG IP / Myc IP barcode read proportion) (log2 ratio); each designed protein is fused to an ALFA-tag nanobody in HEK293 cells to bring the named protein to FLAG-tagged glucokinase (GCK); Myc marks an untargeted standard; higher = target protein stabilised (more abundant). The following applies: target protein: 3xFLAG-MCP-GCK-ALFA reporter; HEK293 landing pad (RPLP). The protocol: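 LABEL-seq trans screen in HEK293 landing-pad cells. Each de novo designed 100-aa effector handle, binding the indicated effector (E3 ligase, DUB or autophagy protein), is fused to a constant NbALFA target handle and induced with 2 ug/mL doxycycline. A FLAG-MCP-GCK-ALFA target and a Myc-MCP standard reporter were transfected, and after 48 h circRNA barcodes were recovered by anti-FLAG and anti-Myc IP and sequenced. The value is the median across barcodes (at least 3 per design) of log2(FLAG/Myc read-proportion ratio), with the two transfection replicates pooled. Negative values mean degradation and positive values mean stabilisation of the target.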
Turning to B1, the “median log2 fold change” value is -0.43.

In the case of B2, the “median log2 fold change” value is -0.0673.

On to B3, for which the “median log2 fold change” value is 0.0558.

Take B4: the “median log2 fold change” value is -0.861.

On to B5, for which the “median log2 fold change” value was -0.841.

Turning to B6, the “median log2 fold change” value is -0.0407.

Turning to B7, the “median log2 fold change” value worked out at 0.161.

For B8, the “median log2 fold change” value was 0.337.

Consider B9, for which the “median log2 fold change” value worked out at 0.222.

B10: the “median log2 fold change” value was 0.226.

Turning to B11, the “median log2 fold change” value was found to be 0.311.

Turning to B12, the “median log2 fold change” value is -0.194.

With B13, the “median log2 fold change” value stood at 0.429.

Consider B14, for which the “median log2 fold change” value is -0.184.

With B15, the “median log2 fold change” value is -1.01.

In the case of B16, the “median log2 fold change” value was -1.38.

With B17, the “median log2 fold change” value is -0.334.

In the case of B18, the “median log2 fold change” value turned out to be 0.151.

On to B19, for which the “median log2 fold change” value is -0.865.

In the case of B20, the “median log2 fold change” value is 0.261.

In the case of B21, the “median log2 fold change” value was -0.138.

Take B22: the “median log2 fold change” value was 0.204.

As for B23, the “median log2 fold change” value amounted to 0.469.

For B24, the “median log2 fold change” value was -0.56.

With B25, the “median log2 fold change” value is -0.989.

Regarding B26, the “median log2 fold change” value is 0.0947.

Turning to B27, the “median log2 fold change” value is -0.315.

Turning to B28, the “median log2 fold change” value was determined as 0.214.

As for B29, the “median log2 fold change” value is 0.106.

Source of the values: the supplement of paper PMC12632987.
